The values below come from ChEMBL document CHEMBL3988442, “University of Dundee, Small-Polar-MMV Screening Library” (2021).

Among all 69,000 compounds or so, about 1,000 (1.4%) showed an effect of 50% or more. The entries come from a sample that favours strong results as a whole.

For this experiment, the system named is Leishmania donovani. The experiment in a line: Leishmania intramacrophage assay. In kind it is functional, organism-based. Details: scale not given: in the data most compounds retested in dose-response had high values.

On to `Cc1cc(C)n(Cc2ccc(-c3noc(C(=O)NC[C@@H](C)O)n3)cc2)n1`, for which the “Percent Effect” value (30.3 µM, […]) was found to be 18.71%. Take `O=C(O)C(F)(F)F.O=C(O)C(F)(F)F.c1cnc(N2CCC3(CCN(Cc4ccncc4)CC3)CC2)nc1`: the “Percent Effect” value (30 µM, 30.03 µM) is 38.21%. Take `Cc1nccn1CC1CCCN(S(=O)(=O)c2cnn(C)c2)C1` (stereo not given): the “Percent Effect” value (30.3 µM, […]) is 12.01%. Same read-out and setting: next, `O=C(N1CCOCC1)N1CCOC[C@H](Oc2ccc(C(F)(F)F)cc2)C1`: -1.363%. Same read-out and setting: then `COc1cc(Cl)cc(CN2CCCC(N3CCCC3)C2)c1OC` (stereo not given), with 12.54%; and `COc1cc(Cl)c(CN2CCC(C(N)=O)C2)cc1Cl` (stereo not given), with 31.88%; and `COc1cc(CN2CC[C@@H](N3CCCCCC3)[C@H](O)C2)cc(Cl)c1OC`, with 50.85%.

On to `COCCC(=O)N1CCC2(CCN(Cc3ccc(OC)c(F)c3)C2)C1` (stereo not given), for which the “Percent Effect” value (30.3 µM, […]) is listed as -20.78%. Still for that read-out and setting: next, `CC(=O)NCc1ccc(C(=O)N2CCCc3c(F)ccc(C)c32)cc1`: 35.68%; `COc1cccc2c1OCC(Cc1cc(C(N)=O)ccn1)C2` (stereo not given): 69.64%; `CNC(=O)c1ccnc(CC2COc3c(cccc3OC)C2)c1` (stereo not given): -40.6%. Still for that read-out and setting: next, `COc1cccc2c1OCC(Cc1cc(C(=O)N3CCCC3)ccn1)C2` (stereo not given): 20.15%. Consider `CCOc1ncccc1CNC(=O)Nc1ccccc1`, for which the “Percent Effect” value (30 µM) is reported as -12.58%. In the case of `COc1nn(C)cc1-c1nnc(SCc2cccnc2)n1C`, under “30.3 µM, […]”, the “Percent Effect” value is given as -1.752%. The same measure, in the same setting: next, `CC(C)=CCC1(C(=O)O)CCCN(CCC(=O)NC2CC2)C1` (stereo not given): 0.5122%; `CCN(CC)C(=O)c1nc2c(s1)CCN(Cc1cccc(OC)c1)CC2.O=C(O)C(F)(F)F`: -7.279%.

As for `Cc1cc(N(C)CCOc2ccccc2F)nc(N)n1`, the “Percent Effect” value (30.3 µM, […]) was 60.08%. Same read-out and setting: then `COc1ccc(OCCN(C)c2cc(C)nc(N)n2)cc1`, with 6.601%; and `COc1ccccc1OCCN(C)c1cc(C)nc(N)n1`, with 6.974%.

Regarding `Cc1nc(C2CCCN2CC(=O)Nc2cc(C(C)(C)C)nn2C)no1` (stereo not given), the “Percent Effect” value (30 µM) is listed as 12.3%. Turning to `CC(C)n1cnnc1CN(C)CC1CCCNC1` (stereo not given), under “30.3 µM, […]”, the “Percent Effect” value was 32.72%. The same measure, in the same setting: next, `Cl.N#Cc1ccc(NC(=O)C2CSCN2)cc1` (stereo not given): 0.03454%; `CS(=O)(=O)NCCC1CN(Cc2ccccc2F)CCO1` (stereo not given): 18.65%. Take `OC1(Cn2ccnc2)CCN(C[C@]2(O)CCCN3CCCC[C@@H]32)CC1`: the “Percent Effect” value (30.3 µM, […]) was -28.91%. The same measure, in the same setting: next, `CC(=O)NCCNC(=O)Nc1cccc(Cl)c1SC(F)F`: 17.25%; `CC(C(=O)Nc1cccc(Cl)c1SC(F)F)S(C)(=O)=O` (stereo not given): 58.19%. As to `O=C(NCCO)Nc1cccc(Cl)c1SC(F)F`, for the setting “30 µM, 30.03 µM”, the “Percent Effect” value was -27.47%. In the case of `O=C1CO[C@H]2CN(Cc3cccc4[nH]ccc34)C[C@@H]2N1C1CCOCC1`, the “Percent Effect” value (30.3 µM, […]) is on record as 12.12%. Still for that read-out and setting: then `Nc1nnc(CCCNC(=O)c2ccc(C3CCCNC3)cc2)s1` (stereo not given), with 51.22%; and `Cc1cc(C)cc(OCn2ccc(C(=O)O)n2)c1`, with 36.81%.
